# PubChem BioAssay (NCI)
# About 83,000 compounds went through this panel and 20% of them were active in at least one assay; those are over-represented in the sample as a whole.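 48-hour exposure, single concentration, 96-well plates; percent growth endpoint where 0 means no net growth. Active: below 10.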 Unmarked numbers belong to inactive results. Activity calls are given as the source filed them.
# Key:
# Assay in all cases: NCI-60 one-dose screen, 48 h (100 = growth as untreated, 0 = no growth, -100 = all killed)
# [1] = system: DU-145 prostate; settings: 10 µM
# [2] = system: K-562 leukemia; settings: 10 µM
# [3] = system: MALME-3M melanoma; settings: 10 µM
# [4] = system: RXF 393 renal; settings: 10 µM
# [5] = system: SF-268 CNS; settings: 10 µM
# [6] = system: SF-295 CNS; settings: 10 µM
# [7] = system: SF-539 CNS; settings: 10 µM
# [8] = system: UACC-257 melanoma; settings: 10 µM
# [9] = system: M14 melanoma; settings: 10 µM
# [10] = system: HCT-15 colon; settings: 10 µM
# [11] = system: HT29 colon; settings: 10 µM
# [12] = system: SNB-75 CNS; settings: 10 µM
# [13] = system: U251 CNS; settings: 10 µM
# [14] = system: PC-3 prostate; settings: 10 µM
# [15] = system: SK-MEL-5 melanoma; settings: 10 µM
# [16] = system: UACC-62 melanoma; settings: 10 µM unless noted
# [17] = system: LOX IMVI melanoma; settings: 10 µM
# [18] = system: SK-MEL-28 melanoma; settings: 10 µM
# [19] = system: MDA-MB-231 breast; settings: 10 µM
# [20] = system: SNB-19 CNS; settings: 10 µM
Compound,growth [1] [%],growth [2],growth [3] [%],growth [4],growth [5] [%],growth [6] [%],growth [7],growth [8] [%],growth [9] [%],growth [10] [%],growth [11],growth [12],growth [13] [%],growth [14] [%],growth [15] [%],growth [16] [%],growth [17],growth [18] [%],growth [19] [%],growth [20] [%]
CC(=O)Cc1cc(-c2cc(CC(C)=O)[nH]n2)n[nH]1,107,99.5%,94.6,103%,98.5,94.7,98%,93,99.5,99.4,102%,87.1%,97.7,96.7,99.6,90.3,96.3%,107,,
COC(=O)c1[nH]c(=O)c(C#N)c(C(=O)OC)c1C(=O)c1ccccc1,104,102%,96.8,122%,99.4,96.2,97.1%,86.1,107,98.1,113%,85.6%,96.8,103,100,88.6,89.9%,,,
Clc1ccc(-c2nnc(-c3cccc4ccccc34)o2)cc1,114,104%,99.8,102%,103,110,94.8%,78,103,80.1,89.3%,76.8%,90.2,82.4,93.7,,84.2%,107,,
CC(C)=C(NC(=O)c1ccccc1)C(=O)O,106,102%,99,103%,96.1,116,110%,97.5,108,104,99.6%,108%,114,87.8,99,,101%,108,,
CCOC(=O)c1cc(/C=C/c2cccc(Cl)c2)on1,95.2,31.6%,93.1,97.1%,93.7,88.2,89.6%,108,78.8,64.8,78.8%,87.4%,,85.1,96.9,78.8,-3.76% (active),104,,
c1c(-c2cc(C3CC3)[nH]n2)n[nH]c1C1CC1,111,70.9%,92.2,108%,107,98,101%,90.8,98.9,103,98.7%,112%,95.2,98.1,,87.2,77.8%,100,,
Cc1cc2nc(CC(=O)c3ccccc3)c(=O)[nH]c2cc1C,112,90.1%,101,101%,108,89.8,95.6%,106,87.2,87.7,97.5%,117%,95.4,88.4,96.1,74.9,96.2%,109,,
CS(=O)CC1=NC(=N)N=C1CS(C)=O (stereo not drawn),111,99.4%,98,107%,106,98.1,99.5%,86.6,105,102,109%,97.7%,98.1,98.7,99.3,98.4,96.7%,108,,
O=[N+]([O-])c1ccc(-c2noc(-c3cccs3)n2)cc1,89.3,93.7%,91.7,92%,101,72.9,81.3%,100,91.7,84,92.5%,83.2%,,90.3,83.5,76.6,86%,99.5,,
COC(=O)c1cc(-c2ccc(Cl)c(Cl)c2)[nH]c(=O)c1C#N,108,108%,89.1,109%,102,96.1,101%,98.4,99.2,96.3,107%,99.2%,97.3,102,98.9,90.9,101%,100,,
COC(=O)C(C)Oc1ccc(OC#N)cc1 (stereo not drawn),105,94.1%,93.1,101%,98.9,96.3,94.6%,104,101,99.7,102%,88.9%,101,86.4,99,86.8,93.2%,106,,
COc1ccc(C2OC(N)=C(O)C2=O)cc1OC (stereo not drawn),109,94.6%,95.5,110%,101,99.9,90.9%,106,111,101,108%,101%,111,97.2,,93.7,102%,105,,
CC1(O)OC(COc2ccc(Cl)cc2)COC1O (stereo not drawn),108,104%,99.2,107%,104,103,97.3%,95.7,109,103,116%,112%,100,107,101,89.8,98.9%,107,,
COc1ccccc1NC(=O)C1=C(C)NC(C)=C(C(=O)Nc2ccccc2OC)C1c1cccc([N+](=O)[O-])c1,84.1,57.3%,84.7,79.2%,67,49.5,75.2%,92.3,76.5,64.4,75.8%,74.2%,76,41.6,61.5,54.5,69.1%,,,
CCOC(=O)c1cc(/C=C/c2ccc(Cl)cc2Cl)on1,30.6,5.36% (active),69.6,-37.3% (active),89.1,17.6,-48.5% (active),105,56,,1.53% (active),58.9%,,,92.3,48.7,-90.1% (active),86.1,,
CCc1nn(Cc2ccccc2)c2nc(C)c(CCc3ccccc3)c(Cl)c12,102,61.1%,75.5,,106,85.1,86.7%,,100,98.5,88.6%,93.2%,96.9,,82.7,84.5,92.6%,107,99.7,80.2
CNc1nc(NC)c2cn[nH]c2n1,113,104%,,101%,114,98.4,103%,,102,101,,91.1%,,91.9,97.8,102,98.3%,115,108,106
COc1ccccc1C1OC2=Nc3cc(C)c(C)cc3NC2C1=O (stereo not drawn),88,97.7%,80.2,78.3%,,74.8,91%,104,84.2,80.8,93.1%,-13.2% (active),53,82.5,78.3,76.2,72.3%,106,,
CCCCC1(CC)COC(CCC)OC1 (stereo not drawn),102,106%,,101%,98.6,119,98.3%,101,99.7,91.7,103%,99.1%,94.7,82,103,96.6,97.3%,115,106,99.9
